A selection: hits, their analogues and other compounds. The true share with any hit is near 3%.
PPC-1+TRAIL kill – kills PPC-1 cancer cells in the presence of TRAIL | PPC-1 cells + TRAIL, ATPLite viability luminescence | cell killing (% activity), % at 4 µM or 5 µM | 220,000 tested, 0.41% active | AID 1443;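 active = cell killing above 50% in the first pass at 4 µM, then a duplicate retest at 5 µM averaging 50% or more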
SENP7 block – inhibitors of human SENP7 protease | Q9BQF6 | recombinant SENP7, Z-RLRGG-aminoluciferin luminescence, 40 min | inhibition, % at 5 µM | 330,000 tested, 1.5% active | AID 434973;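 active = inhibition above about 50% at the single test dose, limit read from the data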
Target sequence (Q9BQF6 706-1050 limits assumed): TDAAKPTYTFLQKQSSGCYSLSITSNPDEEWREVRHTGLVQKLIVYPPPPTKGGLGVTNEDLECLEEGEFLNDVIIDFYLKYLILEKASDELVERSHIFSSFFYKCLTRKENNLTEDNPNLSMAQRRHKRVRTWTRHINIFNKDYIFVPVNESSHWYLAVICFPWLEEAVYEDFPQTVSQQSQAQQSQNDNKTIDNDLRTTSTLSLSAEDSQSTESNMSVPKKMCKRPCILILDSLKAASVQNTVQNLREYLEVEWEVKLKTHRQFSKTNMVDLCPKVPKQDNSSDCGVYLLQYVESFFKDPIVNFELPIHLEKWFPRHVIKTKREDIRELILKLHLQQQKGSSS
C8 TRAIL sens – caspase-8 TRAIL sensitization | NB7+C8 cells + TRAIL, ATPlite viability luminescence | inhibition (viability loss, TRAIL sensitization), % at 10 µM | 360,000 tested, 1% active | AID 624354;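 active = compounds causing at least 50% loss of cell viability in the single-dose screen, relative to plate controls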
SENP8 block-1 – blocks the human protease SENP8. purified SENP8, Z-RLRGG-aminoluciferin cleavage, luminescence. inhibition, % at 10 µM. 330,000 tested, 1.2% active; in the data active = inhibition above about 50%
Target sequence (Q96LD8 whole entry, looked up): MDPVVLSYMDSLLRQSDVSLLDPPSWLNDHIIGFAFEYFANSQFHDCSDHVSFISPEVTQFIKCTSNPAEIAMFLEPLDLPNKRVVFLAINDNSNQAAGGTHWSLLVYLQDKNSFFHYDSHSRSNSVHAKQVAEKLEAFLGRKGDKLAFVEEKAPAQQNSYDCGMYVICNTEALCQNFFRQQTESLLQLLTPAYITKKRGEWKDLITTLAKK
SENP8 block-2 – blocks human SENP8 cleavage of Nedd8 substrate; recombinant SENP8, Nedd8 substrate fluorescence; Q96LD8; 360,000 tested, 0.64% active; inhibition, % at 20 µM; in the data active = inhibition mostly above about 40%, no sharp cut-off; inactive = mostly below about 27%
SENP6 inh – inhibitors of human SENP6 protease; AID 2599; Q9GZR1; 330,000 tested, 1.8% active; Recombinant SENP6 catalytic domain, aminoluciferin luminescence; inhibition, % at 10 µM;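 active = inhibition above about 50% at the single tested dose, limit read from the data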
Hits are given with their value; . = inactive; / = not tested or not shown; ! = not confirmed by another sample.

SMILES	PPC-1+TRAIL kill	SENP7 block	C8 TRAIL sens	SENP8 block-1	SENP8 block-2	SENP6 inh
CN(C)c1ccc(N=Nc2ccccc2C(=O)OCC(=O)N2CCCCCC2)cc1	.	.	55	.	57	.
CCCCn1c(NC(=O)c2ccc(F)cc2)c(C#N)c2nc3ccccc3nc21	/	.	/	95.2	/	92.2
O=C(Nc1cccc2nsnc12)c1cccs1	.	50!	.	.	.	58!
N#CCC(=O)Nc1ccc(C(=O)OCC(=O)C23CC4CC(CC(C4)C2)C3)cc1	/	.	.	.	.	.
COc1cccc(/C=N/Nc2nc(Nc3ccccc3)nc(-n3nc(C)cc3C)n2)c1O	.	.	60.6	.	.	.
CCc1cc2c(COC(=O)c3cc(S(=O)(=O)N4CCOCC4)ccc3F)cc(=O)oc2cc1O	/	.	75	.	.	.
CC(C)[C@H](NC(=O)c1ccco1)C(=O)NC12CC3CC(CC(C3)C1)C2	.	.	.	.	.	.
COc1cccc(NC(=S)Nc2cccc3ccccc23)c1	/	.	.	88	.	89
CCc1cccc(C)c1NC(=O)CN(C)Cc1ccccc1F	.	.	.	.	.	.
O=C(CC(O)c1ccncc1)c1ccccc1O (centres undefined)	/	/	.	/	.	/
Fc1ccccc1-c1nc2ccccc2[nH]1	.	76	.	63	.	74
CC(C)(C)C(=O)CSc1ncnc2c1cnn2-c1ccccc1	.	.	.	.	.	.
Cc1ccsc1/C=N/NC(=O)CO	.	.	.	.	.	.
Cc1c(-n2c(SCC(=O)C(C)(C)C)nc3ccccc3c2=O)c(=O)n(-c2ccccc2)n1C	.	.	.	.	.	.
CC(C)c1ccc(S(=O)(=O)/N=C2\C=C(NS(=O)(=O)c3ccccc3)C(=O)c3ccccc32)cc1	/	/	.	/	62	/
S=c1nc[nH]c2nc[nH]c12	/	.	71.0	.	.	.
CNc1c2cccc(C)c2nc2c(C(=O)NCCN(C)C)cccc12	/	/	73.8	/	.	/
O=C(N/N=C/c1ccccc1O)c1cccc(C(F)(F)F)c1	52	.	.	.	.	.
Cc1ccc(C2(C)NC(=O)N(CC(=O)Nc3ccc(-c4nc5ccc(C)cc5s4)cc3)C2=O)cc1 (centres undefined)	.	.	.	.	.	.
CCC(OC(=O)c1ccc(S(C)(=O)=O)c([N+](=O)[O-])c1)C(=O)NC1C2CC3CC(C2)CC1C3 (centres undefined)	/	/	74	/	.	/
COc1ccc(/C=C2/C(=O)N(c3nc4ccccc4s3)N=C2CSc2ccc(Cl)cc2)cc1	.	.	.	.	40	.
COc1ccc([C@H]2N[C@]3(CCCN(Cc4ccc(Cl)cc4)C3=O)[C@H]3C(=O)N(Cc4ccccc4)C(=O)[C@@H]23)cc1	/	/	.	/	.	/
COC(=O)/C=c1/sc2nc3ccccc3n2c1=O	.	.	.	.	.	.
COc1cc2cc(CCCOC(=O)c3cccc(Br)c3)oc(=O)c2cc1OC	/	.	.	.	.	.
O=C(NCc1nc(-c2ccc(Cl)cc2)no1)c1ccco1	/	.	.	.	.	.
SMILES	PPC-1+TRAIL kill	SENP7 block	C8 TRAIL sens	SENP8 block-1	SENP8 block-2	SENP6 inh
Cc1ccc(-c2cn(-c3ccccc3)c(=S)[nH]2)cc1C	/	86.5	.	65.9	.	80.7
COc1cc2c(cc1NC(=O)c1cccc([N+](=O)[O-])c1)oc1ccccc12	.	.	49.6	.	.	.
C/C(=N\NC(=O)c1csc(C)c1C)c1ccco1	.	.	55	.	.	.
CC(C)[C@@H](C(=O)NC1CCN(Cc2ccccc2)CC1)N1C(=O)N2CCc3c([nH]c4ccccc34)[C@@]2(C)C1=O	/	.	.	.	.	.
Cc1ccn2cc(C(=O)Nc3cccc(C(=O)NC4CC4)c3)nc2c1	/	.	54	.	.	.
O=C(N/N=C/C=C/c1ccccc1)c1cc2c(ccc3ccccc32)o1	.	.	57	.	.	.
CN(C)CCNc1ncnc2c1ncn2[C@H]1CN(Cc2ccc(-c3ccccc3)cc2)C[C@@H](CO)O1	/	/	.	/	.	/
CCOC(=O)c1cc2c(nc1N)CCCC2	.	.	.	.	.	.
O=C(Nc1nnc(-c2ccccn2)o1)c1ccc(Br)cc1	.	63.1	.	56.8	.	77.0
CCCC(=O)Nc1ccc(-c2nc3cc(C)c(C)cc3o2)c(O)c1	.	.	.	.	.	.
COC(=O)c1ccccc1NC(=O)COC(=O)CO/N=C(\C)c1ccc2c(c1)OCO2	/	.	.	.	.	.
CC(=O)N1C(=O)/C(=C2\SC(=S)N(c3c(C)n(C)n(-c4ccccc4)c3=O)C2=O)c2ccccc21	.	/	.	/	81.4	/
Cc1nc(N)nc(N)c1-c1ccc(Cl)c(Cl)c1	/	/	82	/	.	/
O=C(CCl)N(c1ccccc1)c1c[nH]c2ccccc12	.	.	98	.	.	.
CCc1ccc(C(=O)NC(=S)Nc2ccc3c(c2)OCCO3)cc1	.	.	.	.	.	.
COc1ccc(CN2CCNC(=O)C2CC(=O)NCc2cnn(C)c2)cc1OC (centres undefined)	.	.	.	.	.	.
CCN1CCN(C(=O)c2cc(COc3ccc(C(C)=O)cc3OC)on2)CC1	/	.	.	.	.	.
Cc1nn(S(=O)(=O)c2ccc(F)cc2)c(C)c1S(=O)(=O)N1CCOCC1	/	.	.	.	.	.
CCOC(=O)c1cnc2c(-c3ccc(Cl)cc3)cnn2c1C	/	.	51	.	.	.
Oc1ccc2ccccc2c1C=NCc1ccccc1	.	.	.	.	.	60
O=C(CCc1ccc(S(=O)(=O)N2CCOCC2)cc1)N/N=C/c1ccc(O)c(O)c1O	.	.	.	.	39	.
Cc1cccc(NC(=O)c2ccc(N3CCCCC3)c([N+](=O)[O-])c2)n1	.	73	.	.	.	76
COC(=O)c1[nH]c2ccccc2c1NC(=O)Oc1ccccc1	.	.	.	.	.	.
COc1cc([N+](=O)[O-])cc(/C=N/NC(=O)c2cc(C)nc3ccccc23)c1O	.	.	.	.	.	.
CC1(C)CC(=O)C(N=Nc2cccc([N+](=O)[O-])c2)=C(O)C1	.	.	.	.	.	.
SMILES	PPC-1+TRAIL kill	SENP7 block	C8 TRAIL sens	SENP8 block-1	SENP8 block-2	SENP6 inh
CCOc1ccc(C(=O)Nc2nnc(SCC(=O)NCC3CCCO3)s2)cc1 (centres undefined)	/	.	92.0	.	.	.
CCc1ccc(C(=O)Nc2cc(C)ccc2F)s1	.	.	53	.	.	.
O=C(Nc1nc2ccccc2[nH]1)c1ccc([N+](=O)[O-])cc1	.	85	51	.	.	.
O=C(O)c1ccccc1C(=O)OCCCc1ccncc1	/	.	.	.	.	.
CN(C(=O)COC(=O)c1cnc(Cl)c(Cl)c1)C1CCCCC1	/	.	69.0	.	.	.
CC(=O)C(Cc1ccccc1)NC(=O)COc1ccc2c(c1)OCO2 (centres undefined)	/	.	.	.	.	.
